Experimental data from PubChem BioAssay (NCI).
Compounds without any hit were thinned out: in the full panel of roughly 83,000, 20% have a hit.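 Compound tested at a single concentration for 48 hours in 96-well plates; a percent growth value below 10 was scored as active.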 Calls of active or inactive are those of the source.

Assays:
Assay in all cases: NCI-60 one-dose screen, 48 h (100 = growth as untreated, 0 = no growth, -100 = all killed)
Settings in all cases: 10 µM unless noted
[1] = test system: NCI-H23 lung
[2] = test system: NCI-H226 lung
[3] = test system: NCI-H322M lung
[4] = test system: HOP-62 NSCLC
[5] = test system: NCI-H460 lung
[6] = test system: NCI-H522 lung
[7] = test system: A549/ATCC NSCLC
[8] = test system: 786-0 renal
[9] = test system: COLO 205 colon
[10] = test system: DU-145 prostate
[11] = test system: K-562 leukemia
[12] = test system: MALME-3M melanoma
[13] = test system: MDA-MB-231 breast
[14] = test system: RXF 393 renal
[15] = test system: SF-268 CNS
[16] = test system: SF-295 CNS
[17] = test system: SF-539 CNS
[18] = test system: UACC-257 melanoma
[19] = test system: M14 melanoma
[20] = test system: HOP-92 NSCLC

Measured: growth

N#C/C(Sc1nc2sc3c(c2c(=O)n1Cc1ccccc1)CCCC3)=C1/SC=C(c2ccc(Cl)cc2)N1c1ccccc1
inactive: [1] 86.6% | [2] 106% | [3] 84.5% | [4] 78.8% | [5] 90.6% | [6] 89.7% | [7] 100% | [8] 87.4% | [9] 104% | [10] 119% | [11] 82.5% | [12] 89.8% | [13] 86.4% | [14] 90.9% | [15] 78% | [16] 88.9% | [17] 72.3% | [18] 108% | [19] 90.5%

CCOC(=O)C1=CCC(n2cc(F)c(=O)[nH]c2=O)O1 (centres undefined)
inactive: [1] 101% | [2] 103% | [3] 127% | [4] 122% | [5] 97.8% | [6] 112% | [7] 102% | [8] 107% | [9] 109% | [10] 97.6% | [11] 108% | [12] 112% | [13] 115% | [14] 171% | [15] 101% | [16] 114% | [17] 100% | [18] 99.7% | [19] 97.8%

c1ccc2[nH]c(-c3ccc(-c4nccc5c4[nH]c4ccccc45)cc3)nc2c1
inactive: [1] 69.1% | [2] 77.4% | [3] 58.7% | [4] 86.1% | [5] 42.9% | [6] 27.3% | [7] 45.7% | [9] 44.9% | [10] 67.4% | [12] 90.4% | [13] 30.2% | [14] 44.6% | [15] 52.3% | [16] 75.1% | [18] 81.8% | [19] 72.8%
active: [8] 2.97% | [11] 3.52% | [17] -40.4%

Nc1nc(N)c2c(n1)NC(c1ccc3c(c1)OCO3)CC(c1cccc(Nc3ccncc3)c1)=N2 (centres undefined)
inactive: [1] 90% | [2] 84.6% | [3] 96.9% | [4] 90.4% | [5] 96.5% | [6] 77.3% | [7] 79.6% | [8] 96.9% | [9] 86.3% | [10] 106% | [11] 44.3% | [12] 100% | [13] 94.2% | [14] 82.2% | [15] 68.1% | [16] 96.5% | [17] 101% | [18] 67.3% | [19] 83.5%

N#CSCc1cc(Cl)c(CSC#N)cc1Cl
inactive: [1] 72.8% | [2] 73.3% | [3] 112% | [4] 113% | [5] 74.6% | [6] 22.5% | [7] 120% | [8] 71.4% | [9] 61.6% | [10] 59.7% | [11] 29.2% | [12] 58% | [13] 57.6% | [14] 34.3% | [15] 63.3% | [16] 97.5% | [17] 45.7% | [18] 103% | [19] 27.4%

C=C(c1ccc(C(=O)O)c(F)c1)c1cc2c(cc1C)C(C)(C)C=CC2(C)C
inactive: [1] 76.2% | [2] 65.5% | [3] 90.7% | [4] 70% | [5] 82.1% | [6] 61.5% | [7] 38.1% | [8] 89.2% | [9] 107% | [10] 94.7% | [11] 73.9% | [12] 54.4% | [13] 88% | [14] 96.9% | [15] 74.3% | [16] 66.5% | [17] 72.2% | [18] 80.5% | [19] 91.1%

O=C(Nc1ncc(Cc2cc(C(F)(F)F)ccc2Cl)s1)C(=S)N1CCOCC1
inactive: [1] 89.8% | [2] 88.3% | [3] 94.6% | [4] 93% | [5] 100% | [6] 74.7% | [7] 93.8% | [8] 94.6% | [9] 96.4% | [10] 100% | [11] 82.2% | [12] 92.7% | [13] 87.4% | [14] 92.6% | [15] 88.7% | [16] 88.8% | [17] 101% | [18] 95% | [19] 86.7%

CC1OC(C(=O)N2CCN(CCO)CC2)CC1COC1CCCCC1 (centres undefined)
inactive: [1] 94% [50 µM] | [2] 84.3% [50 µM] | [3] 90.9% [50 µM] | [4] 85.7% [50 µM] | [5] 100% [50 µM] | [6] 93.2% [50 µM] | [7] 94.2% [50 µM] | [8] 109% [50 µM] | [9] 105% [50 µM] | [10] 105% [50 µM] | [11] 91.6% [50 µM] | [12] 88.2% [50 µM] | [13] 94.5% [50 µM] | [14] 102% [50 µM] | [15] 97.2% [50 µM] | [16] 102% [50 µM] | [17] 97.8% [50 µM] | [18] 98% [50 µM] | [19] 100% [50 µM]

C#Cc1cccc(Nc2nc(Cl)nc3cc(NC(=O)CCl)ccc23)c1
active: [1] -73.9% | [2] -49.4% | [3] -73.1% | [4] -77% | [5] -58.9% | [6] -69.1% | [8] -83.6% | [9] -70.5% | [10] -93.5% | [11] -36.2% | [12] -83.3% | [13] -73% | [14] -94.2% | [15] -52.2% | [16] -86.9% | [17] -96.5% | [18] -53.9% | [19] -52.2%
inactive: [7] 13.1%

CCN=c1sc2c(n1NC(=O)c1cc3ccc1CCc1ccc(cc1)CC3)C(=O)c1ccccc1C2=O
inactive: [2] 73% | [3] 80.5% | [9] 42.6% | [16] 31%
active: [1] -32.1% | [4] -58.6% | [5] 9.62% | [6] -34.8% | [7] -38.8% | [8] -90.4% | [10] -91.4% | [11] -28.5% | [12] -87.4% | [13] -7.49% | [14] -87.2% | [15] -10.6% | [17] -94.4% | [18] -90.5% | [19] -93.5%

CN1CCN(CCCNC(=O)c2c3c(n4ccccc24)C(=O)c2ncccc2C3=O)CC1
inactive: [2] 33.7% | [4] 25.8% | [8] 28.5% | [10] 17.8% | [14] 21.1% | [16] 28.4%
active: [1] -24.3% | [3] -23.9% | [5] -60.1% | [6] -43.4% | [7] -25.5% | [9] -73% | [11] -1.31% | [12] -91.2% | [13] 0.342% | [15] 9.37% | [17] -4.38% | [18] -55.8% | [19] -53.9%

CCCCCCC/C=N/NC(=O)c1ccc(-n2cc(-c3ccccc3)nn2)cc1
inactive: [1] 87.6% | [2] 85.2% | [3] 86.3% | [4] 95.8% | [5] 98.4% | [6] 79.9% | [7] 96% | [8] 92.2% | [9] 110% | [10] 96.1% | [11] 79.7% | [12] 78.1% | [13] 74.3% | [14] 83.5% | [15] 90.1% | [16] 87.8% | [17] 96.5% | [18] 100% | [19] 80.7%

COc1cc(CNC(=O)CCCC/C=C/C(C)C)ccc1OCc1cn(-c2cccc([N+](=O)[O-])c2)nn1
inactive: [1] 88% | [2] 90.9% | [3] 94.1% | [4] 97.4% | [5] 91.8% | [6] 82.6% | [7] 92% | [8] 73.4% | [9] 107% | [10] 109% | [11] 81.5% | [12] 103% | [13] 88.4% | [14] 92.7% | [15] 92.3% | [16] 104% | [17] 94.4% | [18] 94.4% | [19] 93.5%

N#C/C(=C\c1cccc2cnccc12)N1N=NC2C=CC=CC21 (centres undefined)
active: [20] -14.6% | [10] 8.33% | [13] 9.44% | [14] -17.1%
inactive: [1] 48.5% | [2] 68.7% | [3] 67.2% | [4] 79.9% | [5] 40.8% | [6] 14.1% | [8] 53.1% | [9] 47.4% | [11] 12.4% | [12] 36% | [15] 56.6% | [16] 98.4% | [17] 45.7% | [18] 46.9% | [19] 32.6%

O=C(NC1CCCCCC1)c1ccc2c(=O)n3c(nc2c1)CCCCC3
inactive: [1] 97.7% | [2] 106% | [3] 90.7% | [4] 99.2% | [5] 101% | [6] 103% | [7] 97% | [8] 106% | [9] 102% | [10] 94.3% | [11] 89% | [12] 91.1% | [13] 100% | [14] 105% | [15] 110% | [16] 116% | [17] 89.2% | [18] 112% | [19] 110%

OC1CSSC1Cn1cnc2c(Nc3ccc(F)c(Cl)c3)ncnc21 (centres undefined)
active: [19] -65.9%
inactive: [1] 60.2% | [2] 87.9% | [3] 74.1% | [4] 93.2% | [20] 137% | [6] 69.2% | [7] 77.5% | [8] 108% | [9] 111% | [10] 85.8% | [11] 32.5% | [12] 65.1% | [13] 84.6% | [14] 114% | [15] 81.8% | [16] 106% | [17] 93.2% | [18] 82%
